# Measured values: PubChem BioAssay (NCATS)
# Results filed as inconclusive are left out. Unmarked numbers belong to inactive results. The source made the active and inactive calls. Calls come from the whole dose curve; as a rule, active = well fitted cell-killing curve with a large enough effect; inconclusive = small, poorly fitted or top-dose-only effect; inactive = no such curve, though single readings can be large or run the other way.
# Experiment: qHTS of pediatric cancer cell lines to identify multiple opportunities for drug repurposing: Primary screen for LAN-5 cells (AID 1347100)
# Conditions: LAN-5 neuroblastoma viability, CellTiter-Glo luminescence, 48 h; series mostly up to 46 µM; activity change, negative = cytotoxic: at the top concentration
# Description: Drug repurposing or repositioning has been offered as a strategy for drug development in oncology programs. This approach has special potential for childhood cancers and other rare or orphan diseases, where the expected return on new drug development has been a disincentive to pharmaceuticals.
# In this project we exploit the poly-pharmacology of drugs to discover new indications via phenotypic screening of a panel of 19 well-characterized cell lines derived from solid tumors seen in children and adolescents. The goal is to identify approved drugs with previously unrecognized anticancer properties that has the potential to reveal new mechanisms and biological processes involved in carcinogenesis or drug resistance. We employed a titration-based paradigm (quantitative high-throughput screening or qHTS), where all compounds were tested at multiple concentrations for their effect on cell viability. Concentration-response curves (CRCs) were derived directly from the primary screen, and both potency and efficacy values were used to identify compounds with robust bioactivity profiles. We screened the NIH Chemical Genomics Center (NCGC) Pharmaceutical Collection (NPC) and Mechanism Interrogation Plate (MIPE) small molecule collections of approved and investigational compounds against these cell lines; and measured metabolically active cells after 48 hours of compound treatment as a proxy for cell viability.
# Assay Submitter: Nathalia J. Martinez, National Center for Advancing Translational Sciences, National Institutes of Health, Rockville, MD, USA; email: natalia.martinez@nih.gov
# [1] Shen, M et al. Quantitative high-throughput phenotypic screening of pediatric cancer cell lines identifies multiple opportunities for drug repurposing. Oncotarget 2017 Dec 19;9(4):4758-4772. PMID 29435139.
# The cells were obtained from University of North Carolina (UNC), Pediatric Preclinical Testing Program (PPT), and Coriell Institute (CI).
# qHTS cell viability assay:
# Cells were assayed in growth media at a density of 500-1,000 cells/well. Five microliters of cells were dispensed into 1,536-well, white, solid-bottom, TC-treated plates (Greiner Bio One) using a multidrop dispenser and incubated at 37 degrees C, 5% CO2, under a humidified atmosphere for 5 hours. Twenty-three nanoliters of compounds and controls (neutral control DMSO or positive control bortezomib at final concentration of 2.3 µM) were subsequently transferred by Kalypsys pintool. For primary screens, the MIPE collection was tested at 11-point dilutions (final concentrations range from 0.78 nM to 46 µM) and the NPC collection at 8-point dilutions (final concentrations range from 0.59 nM to 46 µM). Compounds tested in follow-up screens were assayed at 11-point dilutions. Cells were incubated for 48 hours, followed by addition of 3 µL of CellTiter-Glo (Promega). After a 15 min incubation at room temperature, samples were analyzed for luminescence intensity using a ViewLux High-throughput CCD imager equipped with clear filters.
# Potency is the fitted concentration of half-maximal effect.
SMILES,Potency,"activity change, negative = cytotoxic"
CCc1ccc(C(=O)Nc2cc(CN3CCN(C)CC3)cc(C(F)(F)F)c2)cc1C#Cc1cnc2ccnn2c1,7430 nM (active),–
C=CC(=O)Nc1ccc2ncnc(Nc3ccc(OCc4cccc(F)c4)c(Cl)c3)c2c1,1 nM (active),–
O=C1c2cccc(O)c2C(=O)c2c(O)cc(CO)cc21,–,-24.4%
N#Cc1ccc(COC[C@H]2O[C@@H](n3c(NCc4ccc(Cl)c(Cl)c4)nc4c(N)ncnc43)[C@@H](O)[C@@H]2O)cc1,16600 nM (active),–
O=C1CSC(=O)N1C(CCc1ccncc1)COc1ccc(-c2cccc([N+](=O)[O-])c2)cc1 (stereo not given),14800 nM (active),–
N=c1ccn2c(n1)O[C@H]1[C@@H](O)[C@@H](CO)O[C@H]12,3320 nM (active),–
C=CC1=C(C(=O)O)N2C(=O)[C@@H](NC(=O)C(=NO)c3csc(N)n3)[C@H]2SC1,–,-2.49%
CCC[C@H]1C[C@H](C(=O)N[C@@H]([C@@H]2O[C@@H](SC)[C@@H](O)[C@@H](O)[C@@H]2O)[C@H](C)Cl)N(C)C1,–,-0.0528%
O=C(O)C(=O)Nc1cccc(C2=NN=N[N]2)c1,–,-22.9%
Cn1cc(-c2cnn3c(N)c(Br)c([C@H]4CCCNC4)nc23)cn1,743 nM (active),–
C=CCNC1=C2C[C@@H](C)C[C@H](OC)[C@@H](O)[C@@H](C)C=C(C)[C@H](OC(N)=O)[C@@H](OC)C=CC=C(C)C(=O)NC(=CC1=O)C2=O,2090 nM (active),–
Cc1[nH]c(C=C2C(=O)Nc3ccccc32)c(C)c1CCC(=O)O,132 nM (active),–
CCCNS(=O)(=O)Nc1ncnc(OCCOc2ncc(Br)cn2)c1-c1ccc(Br)cc1,–,-5.07%
CCOC(=O)C=C[C@H](C[C@@H]1CCNC1=O)NC(=O)[C@@H](CC(=O)[C@@H](NC(=O)c1cc(C)on1)C(C)C)Cc1ccc(F)cc1,–,13.8%
C=Cc1c(C)c2cc3nc(cc4[nH]c(cc5nc(cc1[nH]2)C(C)=C5CCC(=O)O)c(CCC(=O)OC)c4C)[C@@]1(C)C3=CC=C(C(=O)OC)[C@H]1C(=O)OC,52.6 nM (active),–
CC(C)[C@H](CO)Nc1nc(Nc2cccc(Cl)c2)c2ncn(C(C)C)c2n1,11800 nM (active),–
C=C1C(=O)O[C@H]2[C@@H]1CCC(C)=CCC[C@@]1(C)O[C@@H]21,7430 nM (active),–
CN(N=O)C(=O)N[C@H]1C(O)OC(CO)[C@@H](O)[C@H]1O (stereo not given in full),–,10.1%
O=C(O)[C@H](CC(=O)N1C[C@@H]2CCCC[C@H]2C1)Cc1ccccc1,–,0.504%
CC(N[C@H]1CCCC[C@H]1NC(=O)c1ccc(Cl)cc1)c1cccc2ccccc12 (stereo not given in full),2960 nM (active),–

SMILES,Potency,"activity change, negative = cytotoxic"
CN[C@H]1[C@@H](O)[C@@H]2O[C@@H]3O[C@H](C)CC(=O)[C@]3(O)O[C@@H]2[C@@H](NC)[C@H]1O,166 nM (active),–
O=C(Nc1cccc(Nc2ncc(Br)c(NCCc3cnc[nH]3)n2)c1)N1CCCC1,118 nM (active),–
O=C(NNC(=O)c1ccc(CNS(=O)(=O)c2ccc(F)c(Cl)c2)cc1)c1ccccc1,–,0.0558%
CC(=O)OCC(=O)[C@@]12N=C(C)O[C@H]1C[C@H]1[C@@H]3CCC4=CC(=O)C=C[C@]4(C)[C@@H]3[C@@H](O)C[C@@]12C,–,-1.21%
CC(C)C[C@H](NC(=O)CNC(=O)c1cc(Cl)ccc1Cl)B1OC(=O)CC(CC(=O)O)(C(=O)O)O1 (stereo not given in full),118 nM (active),–
Cn1cc(C2=C(c3c4n(c5ccccc35)CCC(CN)C4)C(=O)NC2=O)c2ccccc21 (stereo not given),26400 nM (active),–
CC(C)(C)[C@H](NC(=O)c1ccc(N)c(Cl)c1)C(=O)N1CCC[C@@H]1C(=O)N[C@H](C#N)CC(=O)O,–,8.05% [at 4.84 µM]
CC(=O)NCC(=O)N1[C@H]2CC[C@H]1c1cc(Nc3ncc(C(F)(F)F)c(NC4CCC4)n3)ccc12,33.2 nM (active),–
C[N+]1(C)[C@@H]2C[C@@H](OC(=O)C(O)(c3cccs3)c3cccs3)C[C@H]1[C@@H]1O[C@@H]12,–,224%
CS(=O)(=O)N1CCc2c(-c3cnc(N)nc3)nc(N3CCOCC3)nc21,332 nM (active),–
COC(=O)[C@H](CCCN=C(N)N)NS(=O)(=O)c1ccc(C)cc1,–,12.3%
CON=C(C(=O)N[C@@H]1C(=O)N2C(C(=O)O)=C(Cn3ccc(=N)n3CCO)CS[C@H]12)c1csc(N)n1,–,-12.4%
O=c1[nH]c(=O)n([C@H]2C[C@@H](O)[C@@H](CO)O2)cc1F,1320 nM (active),–
CN1[C@H]2CC(OC(=O)[C@@H](CO)c3ccccc3)C[C@H]1[C@H]1O[C@H]12 (stereo not given in full),–,13.8% [at 16.1 µM]
CC(C)N1[N]C(=C2C=c3cc(O)ccc3=N2)c2c(N)ncnc21,5900 nM (active),–
CC(C)OC(=O)[C@H](C)N[P@](=O)(OC[C@H]1O[C@@H](n2ccc(=O)[nH]c2=O)[C@](C)(F)[C@H]1O)Oc1ccccc1,–,-19%
C=CCNc1c(O)cc2c(O)c1C[C@@H](C)C[C@H](OC)[C@@H](O)[C@@H](C)C=C(C)[C@H](OC(N)=O)[C@@H](OC)C=CC=C(C)C(=O)N2,1870 nM (active),–
C[C@H]1C[C@H]2[C@@H]3CCC4=CC(=O)C=C[C@]4(C)[C@@H]3C(=O)C[C@]2(C)[C@@]1(O)C(=O)CO,–,-4.22%
CC(C)Oc1ccc(C(=O)N[C@H](CNC(=O)CN(C)C)Cc2ccc(-c3cn4cccc([C@H](C)O)c4n3)cc2)cc1Cl,1050 nM (active),–
N#Cc1c(NC(=O)c2cccc3ccccc23)sc2c1CCCC2,148 nM (active),–
